This is a sample that favours compounds with a hit; in the whole collection about 17% have one here.
ClpP mod: qHTS Assay for Activators of ClpP. ATP-dependent Clp protease proteolytic subunit (Bacillus subtilis (strain 168)), P80244. purified B. subtilis ClpP, FRET peptide cleavage, 20 min. Potency, µM (top dose mostly 57.5 µM), without a hit: at the highest dose activity change, negative = active. 340,000 compounds, 1.9% hits; active = well fitted falling curve with a large enough effect; inconclusive = small, poorly fitted or top-dose-only effect; inactive = no such curve, though single readings can be large or run the other way; note: the source files actives as falling curves though it sought activators and does not explain the sign; nearly all actives have a fitted effect of over 65% in size
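Purified B. subtilis ClpP, 10 microg/mL final in Tris/HCl pH8 with KCl, BSA, glycerol and Tween-20, cleaved an Abz/nitrotyrosine-quenched decapeptide. Fluorescence (ex 320, em 430) was read at 0 and 20 min at room temperature. Delta was normalized to 5.8 microM ADEP and DMSO/no-enzyme controls.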
TDP1 inh: TDP1 (human) enzyme inhibition; 350,000 compounds, 0.28% hits; Potency, µM (titrated, usually from 130 µM), without a hit: at the highest dose activity change, negative = inhibition, actives largely listed as inhibitors; AID 485290; Q9NUW8; recombinant TDP1, AlphaScreen DNA substrate cleavage; note: % is set by controls: 0 for no effect and ±100 for the full control effect; nearly all actives have a fitted effect of over 40% in size
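Enzyme-compound mixtures sat 15 min at room temperature, followed by a 5 min reaction with 15 nM final substrate and 10 min with AlphaScreen beads. Recombinant human Tdp1 was used at 1 nM final.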
DT40 TDP1 CPT: growth inhibition of DT40 Tdp1-/-;hTDP1 cells with camptothecin (screen for TDP1 inhibitors); chicken DT40 Tdp1-/-;hTDP1 cells + 20 nM CPT, ATP luminescence, 48 h; Potency, µM (series often up to 46.2 µM), inactives show at the top dose activity change, negative = growth inhibition, usual class: inhibitors; 420,000 compounds, 12% hits; AID 686979; note: % is set by controls: 0 for no effect and ±100 for the full control effect; nearly all actives have a fitted effect of over 55% in size
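Cell growth measured by CellTiter-Glo luminescence after a minimum 48 h, 37 C compound exposure with 20 nM CPT in Tdp1-knockout DT40 cells stably expressing hTDP1, seeded 400/well; qHTS titration format.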
DT40 TDP1 no CPT: qHTS for Inhibitors of human tyrosyl-DNA phosphodiesterase 1 (TDP1): qHTS in cells in absence of CPT. DT40 Tdp1-/- hTDP1 cells, no CPT, ATP luminescence, 48 h. Potency, µM (highest dose often 46.2 µM), for the others: at the highest dose activity change, negative = growth inhibition, usual class: inhibitors. 420,000 compounds, 15% hits; note: % is set by controls: 0 for no effect and ±100 for the full control effect; nearly all actives have a fitted effect of over 55% in size
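Camptothecin absent (DMSO only). Human TDP1-complemented DT40 knockout cells, 400 cells/well, 37 °C for minimum 48 hr; ATP measured via CellTiter-Glo, 30 min dark incubation, luminescence.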
Starred values were filed as active, the others as inactive; ? = inconclusive; . = not tested or not shown; [ ] = another dose, or the depositor's remark. Unless noted, calls come from the whole dose curve; as a rule, active = well fitted curve in the direction sought with a large enough effect; inconclusive = small, poorly fitted or top-dose-only effect, or another doubt; inactive = no such curve, though single readings can be large; an effect the other way counts as inactive or inconclusive. Potency is the fitted concentration of half-maximal effect.

SMILES	ClpP mod	TDP1 inh	DT40 TDP1 CPT	DT40 TDP1 no CPT
Cc1cc(C(=O)NC2CCCN(Cc3ccccc3F)C2)no1 (centres undefined)	-2%	2%	-20%	-28%
COc1ccc(NC(=O)CSc2nc3c([nH]c4ccccc43)c(=O)n2C)c(OC)c1	-10%	0%	-7%	-1%
CCOC(=O)C1=C(COC(=O)CCOc2ccc(C)cc2)NC(=O)NC1C (centres undefined)	2%	.	6.5µM*	5.8µM*
O=C(Cn1cnc2ccccc21)Nc1ccc(SC(F)F)cc1	.	4%	21µM*	2.3µM*
O=C(c1cc(COc2ccc(F)cc2F)on1)N1CC2C[C@@H]3CC1C[C@H](C2)C3	-2%	0%	6.5µM*	2.6µM*
Cc1cccc2cc(CN(CC(C)C)S(=O)(=O)c3ccccc3)c(=O)[nH]c12	-13%	3%	?	23µM*
C#CCOCCOCCOCCNc1nc(N2CCN(C(=O)CCCCCCCCCCNC(=O)Cn3cc(CCCCCN)nn3)CC2)nc(N2CCN(C(=O)CCCCCCCCCCNC(=O)[C@H](CO)n3cc(CCCCCN)nn3)CC2)n1	1%	12%	?	?
Cc1nc(-c2ccc(C)c(S(=O)(=O)N3CCC(C(=O)NCc4ccc(Cl)cc4)CC3)c2)no1	-5%	-2%	?	?
Cn1c(=O)[nH]c(=O)c2c1nc(CN1CCN(c3cccc(Cl)c3)CC1)n2Cc1ccccc1Cl	0%	3%	?	15µM*
Cc1ccc(-n2nnnc2CNC(=O)c2ccc3c(c2)OCO3)cc1C	-7%	1%	-7%	5%
C/C(=N\Nc1nc2ccccc2[nH]1)c1cc2ccccc2o1	0%	8%	?	18µM*
CC(C(=O)c1ccc(-c2ccccc2)cc1)[n+]1ccccc1 (centres undefined)	-19%	-3%	2.6µM*	2.1µM*
Cc1cccc(CS(=O)(=O)c2ncc(Cl)c(C(=O)NCc3ccccc3)n2)c1	1%	7%	3.3µM*	2.6µM*
CCCCc1c(-c2ccccc2OC)ncn1C1CCCC1	-2%	.	18µM*	10µM*
NC1=NC(=O)C2(COC(c3cccnc3)OC2)S1 (centres undefined)	.	0%	-5%	-18%
Cn1c(=O)[nH]c(=O)c2c1nc(N1CCCCCC1)n2CCCSc1nc2ccccc2o1	-26%	9%	?	29µM*
Cc1cc(/C=N/n2cnnc2)c(C)n1-c1ccc(OCc2ccc(Cl)cc2Cl)cc1	?	10%	7.3µM*	5.8µM*
CCn1c(=NC(=O)c2cccc(N3C(=O)CCC3=O)c2)sc2c(OC)ccc(OC)c21	0%	.	-25%	18µM*
O=C1[C@H]2[C@@H]3CCN1CCC[C@@H]2C=C[C@@H]3c1ccc(Br)cc1	0%	.	?	18µM*
CCCN1C(=O)c2[nH]nc(-c3ccccc3O)c2C1c1ccc(OCc2ccccc2)c(OC)c1 (centres undefined)	-3%	11%	16µM*	16µM*
CCCCOc1ccc(C(=O)N/N=C/c2ccc(OCCN3CCCCC3)c(OC)c2)cc1	-12%	1%	21µM*	?
CC1CCN(C(=O)CN2CC(C)Sc3ccccc32)CC1 (centres undefined)	-5%	4%	?	?
O=C(COc1cccc(F)c1)Nc1nc(-c2cccnc2)cs1	-3%	1%	?	?
COCc1nc(-c2ccc(-c3ccccc3)nc2OC)no1	?	2%	1%	-21%
CCCCN1C(=O)C(CC(=O)NCCc2ccccn2)CC(C(=O)N2CCCCCC2)=C1C (centres undefined)	1%	.	-4%	8%
SMILES	ClpP mod	TDP1 inh	DT40 TDP1 CPT	DT40 TDP1 no CPT
O=C(Oc1ccc2ccccc2c1Cl)N1CCCCCC1	-1%	.	-21%	?
Cc1ccc(CC(=O)N2CCN(c3ccccn3)CC2)cc1	22µM*	0%	-17%	-4%
Cc1ccc(C2=Nc3ccccc3N(CC(=O)NCc3ccc(F)cc3)C(=O)C2)cc1C	2%	7%	15µM*	23µM*
COc1cc2nc(N3CCN(C)CC3)nc(NC3CCN(Cc4ccccc4)CC3)c2cc1OC	4%	.	11µM*	11µM*
CC(C)(C)OC(=O)N(Cc1ccccc1)Cc1ccccc1OCc1cccc(NC(=O)C2CC2)c1	-1%	.	?	?
C[C@@H]1CN([C@H](C)CO)C(=O)CCCn2cc(nn2)CO[C@H]1CN(C)S(=O)(=O)c1ccc(F)cc1	-7%	.	?	-17%
CN(C)CCn1c(SCc2ccccc2C#N)nc2c(sc3ccccc32)c1=O	4%	.	-21%	?
COc1ccc(CN2CCOc3ccc(C(O)c4cccnc4)cc3C2)cc1 (centres undefined)	.	.	-5%	?
Cc1ccc(NS(=O)(=O)c2ccc(C)c(NC(=S)NCCN3CCOCC3)c2)c(C)c1	1%	3%	?	-12%
Cc1c(CCNC(=O)c2ccc(Br)o2)sc2nc(-c3ccc(Cl)cc3)nn12	-4%	3%	18µM*	23µM*
CN(C)c1ccc2c(-c3ccccc3)c3ccc(=[N+](C)C)cc-3oc2c1	.	21%	.	.
COc1ccc(-c2ccc(SCC(=O)c3cccs3)nn2)cc1OC	-1%	2%	?	16µM*
CCOC(=O)CNc1nc(C(C)(C)C)nc2c1nnn2Cc1ccccc1Cl	-14%	2%	?	26µM*
COc1ccc(-c2cc(CCCC(=O)NCc3ccccn3)no2)cc1	0%	2%	?	16µM*
CCNc1ccc(Br)cc(C(=O)/C=C/c2ccccc2Cl)c1=O	0%	.	9.2µM*	10µM*
COc1cc(S(=O)(=O)NC2CC(C)(C)NC(C)(C)C2)c(OC)cc1Cl	.	.	0%	-18%
N=C(CC1CC(=O)NC(=O)C1)C1=C(O)CCCC1=O	-28%	3%	11%	-5%
COC(=O)N1C(=O)[C@](Cc2ccccc2)(c2ccccc2)N1C(=O)OC	1%	.	13µM*	12µM*
CCOC(=O)c1ccc(NC(=S)Nc2ccc(C)cc2)cc1	.	-2%	1%	?
COc1ccccc1NC(=O)CN1CCN(CC(=O)Nc2ccc3c(c2)OCO3)CC1	-1%	5%	?	?
COc1ccc(-c2cc(C(=O)Nc3c(C)nn(Cc4ccc(Cl)cc4)c3C)no2)cc1	-13%	-4%	-30%	?
O=C(c1ccc2c(=O)n(CCc3ccccc3)c(=O)[nH]c2c1)N1CCN(c2ccc(F)cc2)CC1	-5%	3%	12µM*	13µM*
CCOC(=O)N1CCN(C(=O)c2c(Cl)cnn2C)CC1	-1%	3%	10%	5%
CC1CCC2C(=O)N3C(CCC(C)[C@@H]3c3ccc(-c4ccco4)cc3)C(=O)N2C1c1cccc(N2CCCC2=O)c1 (some centres undefined)	.	-4%[21 µM]	.	.
Cc1ccc(-n2ncc3c(=O)[nH]c(SCC(=O)N4CCN(c5ccccc5)CC4)nc32)cc1	-2%	-4%[56.1 µM]	?	?
COc1ccc(CCNC(=O)COC(=O)/C=C/c2cccs2)cc1	.	0%	4%	-3%

Bioassay records from PubChem BioAssay.
